# Shown is part of a subset that was picked to be rich in hits.
# TTR transcr act – increases transthyretin transcription | SH-SY5Y TTR promoter Gaussia luciferase, luminescence; 100% = recombinant luciferase protein wells | activation, % at 16.7 µM | AID 1117267 | 92,000 tested, 1.3% active;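 active = activation above the mean of all tested compounds plus 3 SD, cut at about 9.5% in these data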;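 note: cells exposed to compounds for one day before reading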
# TTR inh HuH7 – decreases TTR transcription in HuH7 cells in activator counter-screen; shares compounds with TTR transcr act; HuH7 TTR promoter-Gaussia luciferase reporter, luminescence; inhibition, % at 16.7 µM; 1,100 tested, 4% active; AID 1117279;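 active = average inhibition above the solvent-only control wells' mean plus 3 SD, cut at about 15% in these data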;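 note: inhibitors lower well luminescence so higher value means more inhibition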
# TTR up confirm – confirmation of human transthyretin transcription activators | shares compounds with TTR transcr act | SHSY5Y TTR promoter Gaussia luciferase, luminescence; 100% = purified Lucia enzyme wells, no cells | activation, % at 16.7 µM | 1,100 tested, under 10 active | AID 1117280;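 active = mean activation above a set limit taken from the earlier primary screen, cut at about 11% in these data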
# Numbers stand for hits; i = inactive.
SMILES,TTR transcr act,others
CCn1c(=O)[nH]n(C/C(C)=C\c2c[n+](Cc3ccc4c(c3)OCO4)c(N)[nH]2)c1=O,i,
Cc1c(C2(O)CCCCC2)[nH]c2ccc(C(F)(F)F)cc12,i,
Cc1cc(-c2ccccc2)nc(-c2ccccc2)c1C,19,TTR inh HuH7=i;TTR up confirm=i
O=C(CN1C(=O)C2CC=CCC2C1=O)N1CCN(c2ccc([N+](=O)[O-])cc2)CC1 (stereo not drawn),i,
COc1ccc(N(C(=O)CNC(=O)c2ccco2)C(C(=O)NC2CCCC2)c2ccncc2)cc1 (stereo not drawn),i,
CC(C)C(=O)NC(=S)Nc1ccccc1C(=O)NC1CCCCC1,i,
CC(=O)c1cccc(N(CC(=O)Nc2ccc(S(=O)(=O)N3CCCC3)cc2)S(C)(=O)=O)c1,i,
OCCCNc1ncnc2[nH]ncc12,i,
C[C@H]1CN([C@@H](C)CO)C(=O)c2cc(C#CC3(O)CCCC3)cnc2O[C@H]1CN(C)C(=O)C1CC1,i,
Cc1ccc(C(=O)Oc2coc(CSc3ncccn3)cc2=O)cc1[N+](=O)[O-],i,
COC(=O)[C@]12C[C@H](CC(=O)NCc3cccc4ccccc34)C(=O)N(Cc3ccco3)C1=C[C@H](COCc1ccccc1)O[C@@H]2C,i,
Cc1c(Br)c(C(F)(F)F)nn1CC(=O)NCc1ccco1,i,
COc1ccc(OC)c(CN2C(=O)CCCC2(C)c2nnnn2C2CCCC2)c1 (stereo not drawn),i,
COc1ccc(OC)c(N/C=C2/CCCCC2=O)c1,11,TTR inh HuH7=i;TTR up confirm=i
COc1ccc(C(=O)Nc2ccccc2C(=O)O)cc1Cl,78,TTR inh HuH7=i;TTR up confirm=i
COC(=O)[C@]12C[C@H](CC(=O)N3CCCC3)C(=O)N(Cc3ccccc3)C1=C[C@H](COCc1ccccc1)O[C@@H]2C,i,
O=C(c1ccco1)N1CCN(C(=O)C2CC2)CC1,i,
Cc1ccc2nc(SCC(=O)NC3CC3)[nH]c2c1,i,
Cc1ccc(S(=O)(=O)NC[C@H]2CN(S(=O)(=O)c3ccc(C)cc3)[C@@H](Cc3ccccc3)CO2)cc1,i,
O=C(NCc1ccco1)OC1CCC12CCC(c1ccccc1)CC2 (stereo not drawn),i,
Cc1ccc(S(=O)(=O)N(C)C[C@@H]2Oc3ccc(NS(=O)(=O)c4ccccc4)cc3CC(=O)N([C@@H](C)CO)C[C@H]2C)cc1,i,
COc1cccc(NC(=O)N2CCN(c3nc(-c4cccc(OC)c4)cs3)CC2)c1,i,
COc1ccc(N(CC(=O)Nc2c(C)n(C)n(-c3ccccc3)c2=O)S(=O)(=O)c2ccccc2)cc1OC,12,TTR inh HuH7=i;TTR up confirm=i
CCOc1ccc(/C=N/n2nnnc2N)cc1OCC,i,
C#CCNC(=O)C[C@H]1C[C@@]2(C(=O)OC)C(=C[C@H](C(C)C)O[C@@H]2C2CC2)N(Cc2cccc3ccccc23)C1=O,i,
SMILES,TTR transcr act,others
C[C@@H]1CN([C@@H](C)CO)C(=O)c2cccc(NC(=O)Nc3cccc4ccccc34)c2O[C@H]1CN(C)S(=O)(=O)c1ccc2c(c1)OCCO2,i,
C=C1[C@@H]2CC[C@H]3[C@]4(C)[C@@H](O)CC[C@@](C)(C(=O)OC)[C@H]4C[C@H](O)[C@]3(C2)[C@H]1O,i,
S=c1[nH]nc(-c2cc(-c3ccccc3)n[nH]2)n1/N=C/c1ccc(Cl)cc1,i,
CCOc1ccc(Oc2nc(NCC(C)C)nc(N(C)C)n2)nn1,i,
COc1ccc(-c2cc(C(F)(F)F)n3nc(C(=O)O)nc3n2)cc1,i,
Cc1ccc(S(=O)(=O)N(C)C[C@H]2Oc3ccc(NC(=O)C4CCCCC4)cc3C(=O)N([C@H](C)CO)C[C@H]2C)cc1,i,
Cc1ccccc1C(=O)NCC(=O)c1ccccc1,i,
COc1ccccc1N(CC(=O)NCC1CCCO1)C(=O)CNS(=O)(=O)c1ccc(Cl)cc1 (stereo not drawn),i,
CN(C)CCCn1c(NCc2ccc3c(c2)OCO3)nc2ccccc21,10,TTR inh HuH7=i;TTR up confirm=i
CCOC(=O)[C@]12CCCC3=C1N(CCC3)C(=O)[C@@H](CC(=O)NCC1CCCCC1)C2,i,
COc1ccc(-c2cc(C(F)(F)F)n3nc(C)cc3n2)cc1,14,TTR inh HuH7=i;TTR up confirm=i
CCn1c(SCC(=O)Nc2ccc(OC)cc2)nc2nc3c(cc2c1=O)CCCC3,i,
COC(=O)c1cc(-c2cc3ccccc3o2)c(=O)n2c1CCC2,i,
O=C(NCc1ccccc1)NC(=O)c1ccc(Cl)cc1,24.6,TTR inh HuH7=i;TTR up confirm=i
CCCCOc1ncnc2c1[nH]c1ccc(OC)cc12,i,
Cc1ccnc(SCc2cc(=O)c(OC(=O)c3ccc(C#N)cc3)co2)n1,i,
CC(NC(=O)Cn1nc(C(F)(F)F)c2c1CCC2)c1ccccc1 (stereo not drawn),i,
Cc1cnc(C(=O)OCC(=O)N(CC(C)C)C2CCS(=O)(=O)C2)cn1 (stereo not drawn),i,
NC(=O)c1sc2nc(-c3ccco3)ccc2c1N,10,TTR inh HuH7=i;TTR up confirm=i
O=C(NCCc1c[nH]c2ccccc12)OCc1cn(Cc2cc(F)ccc2F)nn1,i,
Cc1ccc(N2CC(C)Cn3c2nc2c3c(=O)n(CC(=O)OCc3ccccc3)c(=O)n2C)cc1C (stereo not drawn),i,
Cc1ccc(N2C(=O)C3CCCN3C2=S)cc1 (stereo not drawn),i,
C[C@@H]1C(=O)O[C@@H]2CC34[C@H]5C[C@@H](C(C)(C)C)C36[C@H](OC(=O)[C@@H]6O)OC4(C(=O)O5)[C@@]12O (stereo partly drawn),23,TTR inh HuH7=i;TTR up confirm=i
O=C(Nc1ccc(F)cc1)c1ccccc1NC(=O)C1CCCCC1C(=O)O (stereo not drawn),i,
C=CCN(C(=O)[C@@H](C)[C@@H](O)c1ccc(Cl)cc1)c1ccccc1,i,
SMILES,TTR transcr act,others
COc1cccc(-c2csc(N3CCN(Cc4ccccc4)CC3)n2)c1,10.0,TTR inh HuH7=i;TTR up confirm=i
Cc1ccc2nc(NC(=O)c3ccc4c(c3)OCO4)sc2c1,i,
COC(=O)c1cccc(NC(=O)c2cccc([N+](=O)[O-])c2)c1,i,
N=c1c2c(ccn1Cc1ccccc1)Oc1ccc3ccccc3c1C2c1ccccc1 (stereo not drawn),i,
COc1ccc(CNc2ncnc3cc(OC)c(OC)cc23)cc1,10.0,TTR inh HuH7=i;TTR up confirm=i
Cc1ccc(S(=O)(=O)NC[C@@H]2C[C@H](c3ccccc3)ON2S(=O)(=O)c2ccc(C)cc2)cc1,10.1,TTR inh HuH7=i;TTR up confirm=i
O=C(Nc1ccc(F)cc1)c1ccccc1,i,
C[C@@]12C(=O)N(CCO)CC(=O)N1[C@H](/C=C/c1ccccc1)[C@@H]1C(=O)N(c3ccccc3)C(=O)[C@@H]12,23.1,TTR inh HuH7=i;TTR up confirm=i
Cc1ccnc(SCc2cc(=O)c(OC(=O)c3ccc([N+](=O)[O-])cc3)co2)n1,i,
COc1ccc(Cn2ccc3ccc(-c4ccc5ccn(Cc6ccc(F)cc6)c5c4)cc32)cc1,i,
COC(=O)C1=C(C)NC(=O)/C1=C\c1cc(C)n(-c2ccccc2F)c1C,i,
Cc1cc(C)cc(S(=O)(=O)N2CCN(c3nc(-c4cccs4)nc4ccccc34)CC2)c1,i,
CCc1ccccc1-c1cc(C(C)=O)c2n(c1=O)CCC2,i,
CCC(C)[C@H](NC(=O)Nc1ccccc1F)C(=O)O (stereo partly drawn),i,
Cc1ccc(C(C)C)c(O)c1,i,
CCOC(=O)C1CCCN(Cc2cc(OC)c(O)c(OC)c2)C1 (stereo not drawn),25,TTR inh HuH7=i;TTR up confirm=i
